In PubChem BioAssay (Tox21):
Records with an inconclusive call do not appear. A number with no mark means an inactive call. Activity calls are given as the source filed them. Calls come from the whole dose curve; as a rule, active = well fitted activation curve with a large enough effect in the signal ratio in the repeat runs, with a control signal flat (not every such curve was filed as active); inconclusive = weak or mixed curves, or effect the other way; inactive = no such curve, though single readings can be large or run the other way; the % refers to the signal ratio.
% is set by controls: 0 for no effect and ±100 for the full control effect.

Each molecule was assayed against Androgen receptor (Homo sapiens) (UniProt P10275) (assay: qHTS assay to identify small molecule agonists of the androgen receptor (AR) signaling pathway (AID 743036)). Settings: HEK293 AR-UAS-bla GripTite, beta-lactamase FRET ratio, 16 h; series mostly up to 62.4 µM.
Sequence of Androgen receptor (Homo sapiens) (P10275 whole entry, looked up): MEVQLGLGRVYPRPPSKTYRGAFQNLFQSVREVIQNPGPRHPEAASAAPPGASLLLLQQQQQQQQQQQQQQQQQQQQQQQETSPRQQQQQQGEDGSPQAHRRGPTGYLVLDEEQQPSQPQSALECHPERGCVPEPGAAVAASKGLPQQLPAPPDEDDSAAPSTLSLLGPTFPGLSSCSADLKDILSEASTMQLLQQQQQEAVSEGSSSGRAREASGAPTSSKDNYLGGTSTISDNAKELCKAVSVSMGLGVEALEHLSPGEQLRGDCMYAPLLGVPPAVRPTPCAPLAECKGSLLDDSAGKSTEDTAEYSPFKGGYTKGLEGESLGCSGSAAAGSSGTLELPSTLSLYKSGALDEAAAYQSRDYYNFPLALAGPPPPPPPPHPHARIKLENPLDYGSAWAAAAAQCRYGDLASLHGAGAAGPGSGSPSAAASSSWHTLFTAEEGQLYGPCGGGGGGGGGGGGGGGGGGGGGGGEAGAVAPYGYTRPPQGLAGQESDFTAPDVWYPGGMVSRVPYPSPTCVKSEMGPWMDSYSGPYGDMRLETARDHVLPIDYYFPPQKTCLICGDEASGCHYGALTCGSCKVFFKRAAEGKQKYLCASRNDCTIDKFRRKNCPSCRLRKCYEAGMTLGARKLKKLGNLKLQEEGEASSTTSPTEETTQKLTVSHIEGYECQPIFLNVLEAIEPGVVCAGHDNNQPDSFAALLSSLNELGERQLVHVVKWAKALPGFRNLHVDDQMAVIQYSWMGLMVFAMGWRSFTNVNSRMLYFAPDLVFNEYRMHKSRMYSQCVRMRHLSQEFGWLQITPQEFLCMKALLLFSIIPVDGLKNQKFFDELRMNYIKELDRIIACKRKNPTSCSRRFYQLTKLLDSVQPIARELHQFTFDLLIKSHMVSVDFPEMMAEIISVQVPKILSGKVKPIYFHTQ
From the text: U.S. Tox21 Program National Center for Advancing Translational Sciences [NCATS] NIH Chemical Genomics Center [NCGC] U.S. Environmental Protection Agency [EPA] National Institutes of Environmental Health Sciences [NIEHS] National Toxicology Program [NTP] U.S. Food and Drug Administration [FDA] Tox21 Assay Overview: Androgen receptor (AR), a nuclear hormone receptor, plays a critical role in AR-dependent prostate cancer and other androgen related diseases. Endocrine disrupting chemicals (EDCs) and their interactions with steroid hormone receptors like AR may cause disruption of normal endocrine function as well as interfere with metabolic homeostasis, reproduction, developmental and behavioral functions. To identify the compounds that activate AR signaling, GeneBLAzer AR-UAS-bla-GripTite cell line (Invitrogen, Carlsbad, CA, USA) containing a beta-lactamase reporter gene under the control of an Upstream Activator Sequence (UAS) stably integrated into HEK293 cells was used to screen the Tox21 10K compound library.
Tox21 Assay Protocol Summary: AR-bla cells were dispensed at 2,000 cells/6 uL/well of assay medium into black wall/clear-bottom 1536-well plates using a Multidrop Combi (ThermoFisher Scientific, Waltham, MA) dispenser. After the assay plates were incubated at 37C and 5% CO2 for 4 h, 23 nL of compounds dissolved in DMSO, positive controls or DMSO only was transferred to the assay plate by a Pintool station (Kalypsys, San Diego, CA). The plates were incubated at 37C and 5% CO2 for 16 h. Then 1 uL of LiveBLAzerTM B/G FRET substrate was added using a Bioraptr Flying Reagent Dispenser (FRD) workstation (Beckman Coulter, Indianapolis, IN, USA). The plates were incubated at room temperature for 2 h, and fluorescence intensity was measured by an Envision plate reader (PerkinElmer, Shelton, CT).
`NCCc1ccn[nH]1` was tested, and the outcome was “inactive”. For `C=CCCCCCCCCCCC`, the activation was -0.154% [at 6.9 µM]. For `CCC(C)(C)C1CCC(=O)CC1`, the outcome was “inactive”. For `O=C(O)c1ccccc1C(=O)Nc1ccc(S(=O)(=O)Nc2nccs2)cc1`, the outcome was “inactive”. For `CCCCCCCCCCC`, the outcome was “inactive”. In the case of `CN[C@@H]1[C@H](O)[C@H](NC)[C@H]2O[C@@]3(O)C(=O)C[C@@H](C)O[C@H]3O[C@@H]2[C@H]1O`, the outcome is reported as “inactive”. In the case of `O=S(=O)(O)SSS(=O)(=O)O`, the outcome is reported as “inactive”. With `CC(C)COC(=O)COc1ccc(Cl)cc1Cl` the outcome was “inactive”. For `O=C1OC(=O)c2cc(Oc3ccc4c(c3)C(=O)OC4=O)ccc21`, the outcome was “inactive”. `CCCCCCCCCCCCCC(=O)OC` was tested, and the outcome was “inactive”. With `CCCCC[Si](OCC)(OCC)OCC` the outcome was “inactive”. For `COC(OC)C(C)c1ccccc1` (configuration not stated), the outcome was “inactive”. With `COCC(=O)Nc1c(I)c(C(=O)NCC(O)CO)c(I)c(C(=O)N(C)CC(O)CO)c1I` (configuration not stated) the outcome was “inactive”. With `Cn1c(=O)c2c(ncn2CC2OCCO2)n(C)c1=O` the outcome was “inactive”. In the case of `CNC(=O)NC`, the outcome is reported as “inactive”. In the case of `C=CCOCC(O)CCl` (configuration not stated), the outcome is reported as “inactive”. In the case of `O=C(CN1CCN(Cc2ccc3c(c2)OCO3)CC1)N1c2ccccc2Sc2ccccc21`, the outcome is reported as “inactive”. In the case of `CCCCCCCCCCCCCCCCI`, the outcome is reported as “inactive”. With `OC(CCN1CCCCC1)(c1ccccc1)c1ccccc1` the outcome was “inactive”. With `COc1cc([N+](=O)[O-])ccc1N` the outcome was “inactive”. For `CC(=O)OC(C(=O)c1ccccc1)c1ccccc1` (configuration not stated), the outcome was “inactive”. For `O=CN1CCOCC1`, the outcome was “inactive”. In the case of `Nc1cc(C(=O)O)ccc1Cl`, the outcome is reported as “inactive”. `O=C(O)c1ccccc1C(=O)OCc1ccccc1` was tested, and the outcome was “inactive”. With `COc1ccc(/C=N/NC(=O)c2ccncc2)cc1OC` the outcome was “inactive”. With `Nc1ccnc(=O)[nH]1` the outcome was “inactive”. For `O=C1c2ccccc2-c2ccccc21`, the outcome was “inactive”.
